Eleven molecules from ChEMBL document CHEMBL3988442, “University of Dundee, Small-Polar-MMV Screening Library” (2021) can be followed below.

For some of these results: Results with a measured potency or affinity are listed apart.

What all share (parameters): scale not given: direction of the effect not stated beside the values
The target of experiment [1] is Protein translocase subunit SecA (Escherichia coli (strain K12)) (UniProt P10408). In words: Assay to Identify E. coli SecA ATPase Inhibitors. Type of experiment: functional. The note with it: 30 µM.
Experiment [2] concerns the target T1, Ubiquitin-activating enzyme e1, putative (Leishmania donovani (strain BPK282A1)) (UniProt E9BSI1).
T1 sequence (whole entry): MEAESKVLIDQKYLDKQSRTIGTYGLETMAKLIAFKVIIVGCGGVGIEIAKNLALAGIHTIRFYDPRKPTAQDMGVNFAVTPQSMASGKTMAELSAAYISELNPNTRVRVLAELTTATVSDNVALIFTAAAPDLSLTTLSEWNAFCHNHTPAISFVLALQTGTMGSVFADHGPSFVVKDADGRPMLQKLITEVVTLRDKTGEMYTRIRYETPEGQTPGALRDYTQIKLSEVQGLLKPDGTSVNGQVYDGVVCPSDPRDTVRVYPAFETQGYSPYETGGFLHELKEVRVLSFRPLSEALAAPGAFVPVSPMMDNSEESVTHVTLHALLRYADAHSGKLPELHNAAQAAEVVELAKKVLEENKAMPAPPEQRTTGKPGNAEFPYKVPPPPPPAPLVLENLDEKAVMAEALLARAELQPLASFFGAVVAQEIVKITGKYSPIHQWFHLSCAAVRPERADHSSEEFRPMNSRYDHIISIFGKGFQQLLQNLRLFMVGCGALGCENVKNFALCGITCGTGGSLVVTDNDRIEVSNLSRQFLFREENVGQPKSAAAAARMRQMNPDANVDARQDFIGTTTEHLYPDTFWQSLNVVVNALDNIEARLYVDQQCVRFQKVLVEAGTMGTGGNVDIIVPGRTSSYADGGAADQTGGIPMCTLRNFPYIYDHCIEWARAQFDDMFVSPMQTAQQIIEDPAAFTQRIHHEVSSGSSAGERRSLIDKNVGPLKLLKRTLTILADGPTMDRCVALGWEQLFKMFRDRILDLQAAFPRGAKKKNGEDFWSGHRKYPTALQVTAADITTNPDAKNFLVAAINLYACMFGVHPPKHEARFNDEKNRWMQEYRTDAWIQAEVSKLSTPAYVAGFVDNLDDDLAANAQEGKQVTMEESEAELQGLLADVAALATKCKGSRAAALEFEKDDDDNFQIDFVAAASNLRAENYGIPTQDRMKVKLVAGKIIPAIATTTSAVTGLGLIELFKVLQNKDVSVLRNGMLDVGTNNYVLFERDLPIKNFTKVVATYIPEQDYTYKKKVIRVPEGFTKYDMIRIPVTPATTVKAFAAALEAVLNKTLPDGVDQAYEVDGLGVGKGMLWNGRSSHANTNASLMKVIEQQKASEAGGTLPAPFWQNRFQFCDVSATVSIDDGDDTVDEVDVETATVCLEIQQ
In words: Leishmania donovani Ubiquitin Activating Enzyme (LdE1). Type of experiment: functional. The following applies: 30 µM.

Experiment [3] addresses AMP-activated protein kinase, AMPK (Homo sapiens) (UniProt P54646+O43741+P54619+Q9UGJ0+Q9Y478+Q13131+Q9UGI9). In words: AMP-dependent Kinase enzyme assay. An in vitro enzyme assay that detects ADP turnover that is directly proportional to AMPK activity. This uses naive AMPK that is activated during the assay with MK-8722. The following applies: 30 µM. Type of experiment: functional.

Experiment [4] deals with Sialic acid-binding Ig-like lectin 9 (Homo sapiens) (UniProt Q9Y336). In words: Hs-Siglec9 ALPHAscreen SOP 20170721. The note with it: 10 µM. A general note: Alpha assays give light when donor and acceptor beads are brought close together.
The next experiment relates to Trypanosoma cruzi. Put plainly: Trypanosoma cruzi phosphomannomutase and mannose-1-phosphate guanylyltransferase assay. Type of experiment: functional. The note with it: 10 µM.
Experiment [5] has as its target T2, Arginase-2, mitochondrial (Homo sapiens) (UniProt P78540).
T2 sequence (whole entry): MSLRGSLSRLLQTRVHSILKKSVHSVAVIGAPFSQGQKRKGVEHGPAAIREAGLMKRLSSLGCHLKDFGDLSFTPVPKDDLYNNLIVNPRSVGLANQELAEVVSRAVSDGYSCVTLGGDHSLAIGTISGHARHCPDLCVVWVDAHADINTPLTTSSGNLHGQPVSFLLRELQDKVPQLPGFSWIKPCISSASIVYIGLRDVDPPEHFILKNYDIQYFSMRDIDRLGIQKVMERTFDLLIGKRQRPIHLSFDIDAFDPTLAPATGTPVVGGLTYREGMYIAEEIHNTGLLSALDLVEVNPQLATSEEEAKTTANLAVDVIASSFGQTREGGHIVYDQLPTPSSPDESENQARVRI
Put plainly: in vitro enzyme assay to detect the production of urea directly proportional to the activity of Arginase II. Further: in the data most compounds retested in dose-response had high values. The note with it: 33.3 µM. Type of experiment: functional.

Experiment [6] deals with T3, Proteasome subunit beta (Trypanosoma cruzi) (UniProt O96673).
T3 sequence (whole entry): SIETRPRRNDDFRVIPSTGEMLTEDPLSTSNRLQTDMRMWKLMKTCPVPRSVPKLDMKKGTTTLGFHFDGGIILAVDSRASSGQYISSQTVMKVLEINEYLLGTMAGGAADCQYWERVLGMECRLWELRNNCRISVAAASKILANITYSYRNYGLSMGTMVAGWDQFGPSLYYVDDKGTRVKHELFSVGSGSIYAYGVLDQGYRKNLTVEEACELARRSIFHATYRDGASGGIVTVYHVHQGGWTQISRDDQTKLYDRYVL
Put plainly: Trypanosoma cruzi proteasome chymotrypsin-like activity (TcProtChymo) assay. Further: in the data most compounds retested in dose-response had high values. Type of experiment: functional. The note with it: 9.37 µM.

The species entered for the next experiment is Homo sapiens. Put plainly: To identify inhibition of the IFN signalling (Jak-Stat) pathway via expression of an eGFP reporter gene under the control of an IFN-stimulated response element (ISRE) containing MxA promoter. Type of experiment: functional. The note with it: 30 µM. Background: In a reporter assay the amount or activity of a reporter protein is the signal.

Experiment [7] addresses T4, Tyrosyl-tRNA synthetase, putative (Trypanosoma cruzi (strain CL Brener)) (UniProt Q4DSP6).
T4 sequence (whole entry): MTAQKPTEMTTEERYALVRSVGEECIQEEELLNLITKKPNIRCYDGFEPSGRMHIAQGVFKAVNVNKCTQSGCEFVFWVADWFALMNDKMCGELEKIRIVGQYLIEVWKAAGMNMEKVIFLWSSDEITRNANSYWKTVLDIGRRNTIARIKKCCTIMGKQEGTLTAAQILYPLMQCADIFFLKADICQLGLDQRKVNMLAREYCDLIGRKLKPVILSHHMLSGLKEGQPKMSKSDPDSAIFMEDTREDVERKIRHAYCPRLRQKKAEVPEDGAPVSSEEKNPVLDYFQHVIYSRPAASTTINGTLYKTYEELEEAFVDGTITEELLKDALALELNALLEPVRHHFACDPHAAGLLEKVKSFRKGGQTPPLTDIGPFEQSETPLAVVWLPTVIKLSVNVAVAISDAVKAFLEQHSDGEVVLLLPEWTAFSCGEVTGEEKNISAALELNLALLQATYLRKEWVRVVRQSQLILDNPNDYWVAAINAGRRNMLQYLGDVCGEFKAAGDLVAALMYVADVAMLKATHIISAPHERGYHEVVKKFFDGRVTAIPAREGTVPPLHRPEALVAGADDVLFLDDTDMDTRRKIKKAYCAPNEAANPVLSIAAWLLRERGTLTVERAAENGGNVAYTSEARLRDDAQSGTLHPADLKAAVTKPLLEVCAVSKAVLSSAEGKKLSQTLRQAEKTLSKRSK
In words: Trypanosoma cruzi tyrosyl tRNA synthetase (TcYRS) _High Tyrosine SOP. Further: in the data most compounds retested in dose-response had high values. Type of experiment: functional. The following applies: 30 µM.

Experiment [8] has as its target T4, Tyrosyl-tRNA synthetase, putative (Trypanosoma cruzi (strain CL Brener)). In words: Trypanosoma cruzi tyrosyl tRNA synthetase (TcYRS) SOP. Type of experiment: functional. The following applies: 30 µM.
For experiment [9], the target named is Chromo domain-containing protein 1 (Saccharomyces cerevisiae (strain ATCC 204508 / S288c) (Baker's yeast)) (UniProt P32657). Put plainly: ScCHD-1 Enzyme Inhibition Assay. Further: in the data most compounds retested in dose-response had high values. Type of experiment: functional. The following applies: 30 µM.
Chain of Chromo domain-containing protein 1 (Saccharomyces cerevisiae (strain ATCC 204508 / S288c) (Baker's yeast)) (P32657 whole entry, the tested form may be a part): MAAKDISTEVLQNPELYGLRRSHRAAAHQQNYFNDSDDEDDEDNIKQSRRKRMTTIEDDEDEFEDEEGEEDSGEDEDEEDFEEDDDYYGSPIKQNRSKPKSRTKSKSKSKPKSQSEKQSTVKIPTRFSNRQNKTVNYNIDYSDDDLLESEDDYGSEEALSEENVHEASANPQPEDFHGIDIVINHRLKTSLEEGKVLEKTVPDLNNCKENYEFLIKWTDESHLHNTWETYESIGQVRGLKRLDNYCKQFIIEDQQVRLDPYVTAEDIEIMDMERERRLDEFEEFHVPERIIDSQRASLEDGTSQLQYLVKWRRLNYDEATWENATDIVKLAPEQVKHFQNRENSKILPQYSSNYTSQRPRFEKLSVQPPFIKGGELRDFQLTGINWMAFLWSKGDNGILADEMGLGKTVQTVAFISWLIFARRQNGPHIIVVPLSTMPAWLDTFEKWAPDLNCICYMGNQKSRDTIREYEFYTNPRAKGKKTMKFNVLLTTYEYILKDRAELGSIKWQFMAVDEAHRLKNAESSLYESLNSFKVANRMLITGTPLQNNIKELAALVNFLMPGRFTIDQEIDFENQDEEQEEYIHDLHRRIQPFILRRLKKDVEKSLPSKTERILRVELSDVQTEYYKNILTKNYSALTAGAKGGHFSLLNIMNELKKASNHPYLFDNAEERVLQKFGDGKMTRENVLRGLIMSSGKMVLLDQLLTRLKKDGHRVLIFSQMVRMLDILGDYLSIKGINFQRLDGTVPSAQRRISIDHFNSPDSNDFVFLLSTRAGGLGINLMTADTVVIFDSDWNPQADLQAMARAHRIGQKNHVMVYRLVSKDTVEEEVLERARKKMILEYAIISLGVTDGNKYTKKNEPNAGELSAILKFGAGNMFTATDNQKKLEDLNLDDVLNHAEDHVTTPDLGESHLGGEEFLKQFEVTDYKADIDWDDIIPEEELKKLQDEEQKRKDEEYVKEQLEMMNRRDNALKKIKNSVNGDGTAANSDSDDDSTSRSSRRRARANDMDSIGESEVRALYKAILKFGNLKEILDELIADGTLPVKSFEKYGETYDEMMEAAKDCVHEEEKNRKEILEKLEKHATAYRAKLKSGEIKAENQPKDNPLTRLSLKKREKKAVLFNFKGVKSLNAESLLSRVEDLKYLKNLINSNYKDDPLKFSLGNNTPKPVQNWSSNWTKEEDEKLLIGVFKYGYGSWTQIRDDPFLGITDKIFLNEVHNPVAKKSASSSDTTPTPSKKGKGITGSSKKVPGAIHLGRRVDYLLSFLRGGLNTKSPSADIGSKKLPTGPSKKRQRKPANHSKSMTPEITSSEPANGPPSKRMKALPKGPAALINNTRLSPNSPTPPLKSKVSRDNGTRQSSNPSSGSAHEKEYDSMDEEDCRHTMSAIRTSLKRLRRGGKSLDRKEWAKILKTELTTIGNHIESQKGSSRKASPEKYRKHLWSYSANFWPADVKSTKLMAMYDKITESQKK

Chain of Protein translocase subunit SecA (Escherichia coli (strain K12)) (P10408 whole entry): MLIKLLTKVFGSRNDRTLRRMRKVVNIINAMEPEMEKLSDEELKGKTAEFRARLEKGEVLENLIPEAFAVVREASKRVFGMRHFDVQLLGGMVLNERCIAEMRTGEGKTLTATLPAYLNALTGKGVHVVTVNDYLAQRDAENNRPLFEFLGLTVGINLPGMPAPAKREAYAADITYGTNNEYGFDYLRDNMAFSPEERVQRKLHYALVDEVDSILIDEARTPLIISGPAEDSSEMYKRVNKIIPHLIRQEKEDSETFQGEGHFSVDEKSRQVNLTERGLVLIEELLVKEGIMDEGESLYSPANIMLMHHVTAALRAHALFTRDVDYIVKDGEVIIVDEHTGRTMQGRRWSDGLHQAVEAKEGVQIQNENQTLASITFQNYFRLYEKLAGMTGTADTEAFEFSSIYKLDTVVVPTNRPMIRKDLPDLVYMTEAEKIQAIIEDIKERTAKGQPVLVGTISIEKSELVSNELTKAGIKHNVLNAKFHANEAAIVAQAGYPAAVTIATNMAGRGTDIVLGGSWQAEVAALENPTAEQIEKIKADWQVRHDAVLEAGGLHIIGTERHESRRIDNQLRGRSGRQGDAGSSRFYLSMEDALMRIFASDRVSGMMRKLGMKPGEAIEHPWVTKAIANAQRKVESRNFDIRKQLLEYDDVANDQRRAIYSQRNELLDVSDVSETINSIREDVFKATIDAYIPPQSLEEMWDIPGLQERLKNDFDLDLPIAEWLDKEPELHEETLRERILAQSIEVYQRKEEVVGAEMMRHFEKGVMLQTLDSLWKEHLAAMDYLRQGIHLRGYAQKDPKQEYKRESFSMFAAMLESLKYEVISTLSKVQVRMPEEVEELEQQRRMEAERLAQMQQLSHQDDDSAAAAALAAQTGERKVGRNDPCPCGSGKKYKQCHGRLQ
Chain of Sialic acid-binding Ig-like lectin 9 (Homo sapiens) (Q9Y336 whole entry): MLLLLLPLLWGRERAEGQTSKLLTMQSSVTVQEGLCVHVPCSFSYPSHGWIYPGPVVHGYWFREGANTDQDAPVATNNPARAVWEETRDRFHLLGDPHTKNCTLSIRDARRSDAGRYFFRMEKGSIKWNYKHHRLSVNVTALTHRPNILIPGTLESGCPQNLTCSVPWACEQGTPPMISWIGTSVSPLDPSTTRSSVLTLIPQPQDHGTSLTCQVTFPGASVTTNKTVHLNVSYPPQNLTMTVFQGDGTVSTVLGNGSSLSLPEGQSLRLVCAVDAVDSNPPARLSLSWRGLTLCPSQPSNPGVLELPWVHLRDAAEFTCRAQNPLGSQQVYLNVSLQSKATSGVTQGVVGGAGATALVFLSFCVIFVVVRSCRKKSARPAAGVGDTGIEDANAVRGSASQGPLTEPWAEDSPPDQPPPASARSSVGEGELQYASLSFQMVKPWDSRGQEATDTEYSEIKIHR

With `CCCNCc1cn(C)nc1-c1cccnc1`, the Percent Effect in experiment [1] is -2.45%; in experiment [2], -2.7%; in experiment [3], 1.1%; in [4] it was -2.38%; in the experiment with Trypanosoma cruzi, -6.55%; in experiment [5], 1.74%. For the same molecule, the Percent Effect is 11.8% in experiment [6]; -8% in the experiment listed under Homo sapiens; 0% in [7]; 1.24% in [8]; 1.57% in experiment [9].
In the case of `O=C(COc1ccccc1)N1CCC[C@]2(C[C@H](OCC3CC3)CO2)C1`, the Percent Effect in experiment [1] was -0.456%; in experiment [2] it was 7.79%; in experiment [3], 0.996%; in experiment [4], -3.06%; in the experiment with Trypanosoma cruzi, -3.45%; in experiment [5] it was 14.8%. Further, the Percent Effect in experiment [6] is 22.1%; in the experiment listed under Homo sapiens it was 3.98%; in experiment [7], 8.47%; in experiment [8], 16.7%; in [9] it was -7.91%.
Consider `O=C(CCCNc1ncccn1)N1CCCC(n2cccn2)C1` (stereo unspecified), for which the Percent Effect is -7.67% in experiment [1]; -1.27% in experiment [2]; 0.0579% in [3]; -1.81% in experiment [4]; -3.18% in the experiment with Trypanosoma cruzi; -4.52% in experiment [5]. Also, the Percent Effect in [6] was 2.23%; in the experiment listed under Homo sapiens it was 14.1%; in [7], -3.12%; in experiment [8] it was -2.53%; in experiment [9], -14.1%.
For `CCOC1CCN(C(=O)c2cnn(-c3ccccc3Cl)c2)CC1`, the Percent Effect in experiment [1] is -4.12%; in experiment [2], 8.11%; in [3], -9.38%; in experiment [4] it was 9.51%; in the experiment with Trypanosoma cruzi, 0.283%; in experiment [5], 0.802%. For the same molecule, the Percent Effect in experiment [6] was 2.34%; in the experiment filed under Homo sapiens, 4.91%; in experiment [7], 6.4%; in experiment [8], 16.1%; in experiment [9], -0.798%.
Take `CCCOc1cc(C)ccc1NC(=O)NCCC(=O)N(C)C`: the Percent Effect in experiment [1] is -4.1%; in [2], 13.7%; in experiment [3] it was -1.53%; in [4], -3%; in the experiment on Trypanosoma cruzi it was -3.33%; in [5], 4.09%. For the same molecule, the Percent Effect in experiment [6] is 20.6%; in the experiment listed under Homo sapiens, 10.2%; in experiment [7], 6.45%; in experiment [8], 15%; in experiment [9] it was -2.56%.
On to `O=C(NCCn1ccc(-c2ccccn2)n1)c1ccncc1`, for which the Percent Effect in [1] is -1.48%; in [2] it was 8.22%; in experiment [3], -7.04%; in [4], 17.5%; in the experiment with Trypanosoma cruzi, 6.46%; in experiment [5] it was -3.18%. Also, the Percent Effect was 9.94% in experiment [6]; 4.13% in the experiment filed under Homo sapiens; 2.15% in experiment [7]; 10% in experiment [8]; -3.21% in experiment [9].
As to `Cn1cccc1C(=O)N1CCCC2(CCN(CCN3CCCC3)C2=O)C1` (stereo unspecified), the Percent Effect in [1] was -6.99%; in experiment [2], 2.6%; in experiment [3], 0.774%; in experiment [4] it was 9.32%; in the experiment with Trypanosoma cruzi, -1.48%; in experiment [5] it was -4.14%. Also, the Percent Effect in [6] is 7.65%; in the experiment listed under Homo sapiens it was 11.9%; in experiment [7], -2.15%; in experiment [8], -1.24%; in [9] it was 0.981%.
With `O=C(O)CCc1cccc(C2CCCN2Cc2ccc(F)c(F)c2)n1` (stereo unspecified), the Percent Effect was -3.79% in experiment [1]; 4.05% in experiment [2]; 1.3% in [3]; 8.61% in experiment [4]; 1.78% with Trypanosoma cruzi; 1.62% in [5]. For the same molecule, the Percent Effect in experiment [6] was 1.09%; in the experiment filed under Homo sapiens, 0.308%; in [7], 6.45%; in experiment [8], 14.3%; in experiment [9], -20.7%.
Take `O=C(NCc1ccoc1)NC1CCCN(c2ncccn2)C1` (stereo unspecified): the Percent Effect in [1] is -3.31%; in experiment [2] it was 7.89%; in experiment [3], 6.88%; in experiment [4] it was 0.569%; with Trypanosoma cruzi, 4.97%; in experiment [5], -8.28%. The Percent Effect in experiment [6] is 15.8%; in the experiment filed under Homo sapiens, 20.9%; in experiment [7], 3.19%; in experiment [8], 13%; in [9] it was -3.64%.
For `Cc1csc(N2CCN(Cc3cnc(C)s3)CC2C)n1` (stereo unspecified), the Percent Effect in [1] was -4.06%; in [2] it was 5.48%; in experiment [3] it was 3.55%; in [4], -0.927%; with Trypanosoma cruzi it was 2.94%; in experiment [5], 1.36%. Besides, the Percent Effect in [6] was 11.2%; in the experiment listed under Homo sapiens, 52.1%; in [7], 5.38%; in experiment [8], 17.5%; in [9], -2.04%.
`CCc1nnc(CN2CCN(C(=O)c3ccccn3)CC2)o1`: the Percent Effect was 0.554% in experiment [1]; 10.4% in experiment [2]; 1.99% in experiment [3]; -1.91% in experiment [4]; -0.881% with Trypanosoma cruzi; 6.53% in experiment [5]. The Percent Effect was 4.45% in experiment [6]; 24.1% in the experiment filed under Homo sapiens; 5.71% in experiment [7]; 9.41% in experiment [8]; -20.1% in [9].
